The source of these data is PubChem BioAssay AID1321 (The Scripps Research Institute Molecular Screening Center, 2008).

Among all 220,000 compounds or so, about 2,600 (1.2%) were called active.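 How the source made its calls: active means activation above the mean of all tested compounds plus 3 SD, set per screening run (cut at about 8.8% in these data); inactive means the rest.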 Only a selection was taken, and actives are over-represented in it overall.

This assay addresses Wee1-like protein kinase (Homo sapiens) (UniProt P30291). As to the kind of experiment: Wee1 degradation inhibitors, primary screen, cell-based, HeLa, Wee1K328M-luciferase, luminescence (AID 1321).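 Further: cells exposed to compound for 20 h before luminescence read; 0% = DMSO alone and 100% = MG132 at 30 µM.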 Conditions: HeLa Luc-Wee1K328M stability, at 5 µM, stronger effect = higher value, 100% = proteasome inhibitor MG132 effect.
Regarding `O=C(NC(=O)c1cc(OCC(F)(F)F)ccc1OCC(F)(F)F)Nc1ccccc1`, the reporter increase was -0.42% (inactive). Next, `COc1ccccc1NC(=O)C1=C(C)Nc2nc3ccccc3n2C1c1cccs1` (centres undefined): 5.69% (inactive); `CC(=O)Nc1ccc(OCC(=O)NCc2ccc(C)cc2)cc1`: -0.21% (inactive). Next, `COc1ccc(CCNC(=O)C(=O)NCC2CCNCC2)cc1OC`: -1.92% (inactive); `CCOC(=O)c1c(NC(=O)c2cccs2)sc(C)c1C`: -0.63% (inactive); `O=C(CNCc1ccc(F)cc1)Nc1ccccc1-c1ccccc1`: 11.8% (active). Next, `CCn1c(C(C)C)n[nH]c1=S`: 18.6% (active); `CCC(C)(C)NC(=O)C(c1ccccn1)N(C(=O)c1csnn1)c1ccccc1` (centres undefined): 1.04% (inactive). Regarding `COc1ccc2nc(Nc3nc4cc5c(cc4s3)OCCO5)sc2c1`, the reporter increase was 0.78% (inactive).

For the molecule `COc1ccc(NC(=S)Nc2ccccc2Cl)cn1`, the reporter increase is 4.13% (inactive). In the case of `S=C(NNC(=S)NC1CC2CCC1C2)NC1CC2C=CC1C2` (centres undefined), the reporter increase was -2.51% (inactive).

On to `COc1ccccc1N1CCN(C(=O)c2cn(-c3ccccc3)nc2-c2cccnc2)CC1`, for which the reporter increase is -0.84% (inactive).

With `CCOC(=O)c1[nH]c(C)c(C(=O)OCC(=O)N2c3ccccc3CC2C)c1C` (centres undefined), the reporter increase was 15.6% (active). Next, `Nc1ccccc1SC(C[N+](=O)[O-])c1ccccc1` (centres undefined): -0.08% (inactive); `Cc1cc(C)c(C)c(S(=O)(=O)N[C@@H](C)C(=O)OC(C)C(=O)NC(N)=O)c1C` (some centres undefined): -2.95% (inactive). The figure for `CCc1c(C)sc(NC(=O)/C=C/c2ccc3c(c2)OCO3)c1C(=O)OC` is -2.27% (inactive); for `Cc1ccc(Nc2nnc(SCc3ccccc3)s2)cc1` it is 0.21% (inactive); for `Cc1cc(C)cc(NC(=O)C2CCN(c3nc(C)cc(C)n3)CC2)c1` it is -2.65% (inactive). Next, `CCc1ccc[n+](-c2nc([O-])sc2C=O)c1`: 10.2% (active); `COc1cc(OC)c(OC)cc1/C=N/Nc1ncnc2c1[nH]c1ccc(C)cc12`: 0.2% (inactive); `Cc1cc(C)c2c(n1)nn1c(-n3ccnc3)cc(C)nc21`: 2.99% (inactive).

Turning to `COc1ccccc1NC(=O)c1c(Br)cnn1C`, the reporter increase was 3.35% (inactive). The figure for `CC(C)c1csc(CN2CCC(CO)(Cc3ccccc3)CC2)n1` is 11.4% (active). In the case of `O=C(CN1CCOCC1)Nc1c(-c2ccccc2)c2cc(Br)ccc2[nH]c1=O`, the reporter increase is -2.5% (inactive). The figure for `CNC(=S)NNC(=O)c1oc2nc(-c3ccccc3)cc(-c3ccco3)c2c1N` is -0.32% (inactive); for `O=C(Nc1cccc2ncccc12)c1ccc(-c2ccc(Cl)cc2Cl)o1` it is 7.64% (inactive).

Regarding `Cn1nccc1NS(=O)(=O)c1ccc(F)cc1`, the reporter increase was 0.03% (inactive). The figure for `O=C(CSc1ccc(/C=N/NC(=O)c2cccc(F)c2)o1)Nc1ccccc1` is 9.46% (active); for `COc1ccc(CN2C(=O)C(C)S/C2=N/N=C/c2ccco2)cc1` (centres undefined) it is 5.4% (inactive); for `Cc1nc(N2CCCCC2)sc1C=O` it is -0.49% (inactive). The figure for `O=C(N/N=C\c1cc(Br)c(Br)o1)C1COc2ccccc2O1` (centres undefined) is 3.79% (inactive); for `O=C(CCNc1n[nH]c(=O)[nH]c1=O)N/N=C\c1ccc(Br)cc1` it is -1.51% (inactive). Consider `CCOP(=O)(OCC)C(Nc1cccc(C)c1)c1ccc(F)cc1` (centres undefined), for which the reporter increase is 10.8% (active). For `COc1ccc(C(=O)N/N=C2\CCS(=O)(=O)c3ccc(F)cc32)cc1OC`, the reporter increase was 0.62% (inactive). For `Cc1ccc2[nH]c(=O)c(CN3CCCCC3)c(-c3ccccc3)c2c1`, the reporter increase was 11.8% (active). Next, `CN(CCN1CCOCC1)Cc1nc(-c2ccc3c(c2)OCO3)no1`: 1.41% (inactive).

Take `Nc1c(C(=O)NCc2ccccc2)sc2nc3c(cc12)C(=O)CCC3`: the reporter increase is 2.8% (inactive).

For the molecule `O=C(NC(=O)c1ccccc1N1CCCCC1)Nc1ccc(Br)cc1`, the reporter increase was -1.56% (inactive). Next, `CCOc1ccc(CNC(=O)C2CCC(=O)N2C2CCCC2)cc1OC` (centres undefined): -2.75% (inactive); `C=CCn1c(-c2sc(-c3ccccc3)nc2C)n[nH]c1=S`: -4.5% (inactive); `CCCOC(=O)c1cc2ccccc2oc1=O`: -1.59% (inactive). Next, `COc1cccc(N(CC(=O)Nc2cccc(N(C)S(C)(=O)=O)c2)S(C)(=O)=O)c1`: -1.32% (inactive). The figure for `CCCC(=O)Nc1nc2ccc(NC(=O)c3cccnc3)cc2s1` is 3.09% (inactive); for `COc1ccc(O)c(C(=O)c2cnc3onc(C(C)C)c3c2)c1` it is -2.73% (inactive); for `CC(=O)c1cccc(CN2CCC(CO)(Cc3ccccc3)CC2)c1` it is -2.2% (inactive).

Consider `COC(=O)c1ccccc1NS(=O)(=O)c1ccc2[nH]c(=O)[nH]c2c1`, for which the reporter increase is -1.86% (inactive). As for `O=C(O)CCCCc1nc2ccccc2s1`, the reporter increase was 1.81% (inactive). Next, `CCCS(=O)(=O)N1CCCC(C(=O)N2CCN(c3ccccc3)CC2)C1` (centres undefined): -1.94% (inactive); `COc1ccc(NC(=O)C2=C(C)NC(=O)NC2c2ccccc2[N+](=O)[O-])cc1` (centres undefined): 0.32% (inactive); `Cn1c(NC(=O)c2ccc3c(c2)OCO3)cc(=O)n(C)c1=O`: -1.07% (inactive). Next, `COc1ccc(-c2cc(C(=O)NCCCn3ccnc3)no2)cc1`: -0.75% (inactive); `Cc1ccc(NC(=O)CSCC(=O)NC2CCCCC2)cc1`: 0.26% (inactive). Regarding `Cc1cccc(OCC(=O)NC(=S)Nc2ccccc2N2CCOCC2)c1`, the reporter increase is 0.28% (inactive). Next, `COc1ccc(CCNS(=O)(=O)c2cccc3cccnc23)cc1OC`: -3.35% (inactive); `COc1ccccc1NC(=O)C1=C(C)NC(=O)NC1c1ccc(C)s1` (centres undefined): 9.03% (active). Next, `CCOC(=O)c1c(C)nn(-c2ncccc2NC(=O)CCC(=O)O)c1C`: -3.19% (inactive); `CCN(CC)C(=O)CSC(Nc1cccc(F)c1)=C(C#N)C#N`: -3.44% (inactive). Consider `CC(CC(=O)Nc1cc(C(F)(F)F)ccc1Cl)c1ccccc1` (centres undefined), for which the reporter increase is -1.69% (inactive). Next, `Cc1cc(=O)[nH]c(N/N=C/c2ccc3c(c2)OCCO3)n1`: 3.95% (inactive); `O=C(CSc1nn(-c2ccc(F)cc2)c(=S)s1)NC1CCS(=O)(=O)C1` (centres undefined): 0.51% (inactive); `O=C(CC1CCCCC1)NCc1ccc(F)cc1`: 8.97% (active).

For the molecule `O=C(O)CCn1cc(/C=C/C(=O)c2ccc(Cl)cc2)c(-c2cccc(Br)c2)n1`, the reporter increase was -0.48% (inactive). The figure for `OCCC1CN(Cc2cnc(-c3ccccc3)s2)CCN1CCc1ccccc1` (centres undefined) is 9.46% (active).

As for `COc1ccccc1-n1c(-c2cc(-c3ccco3)[nH]n2)n[nH]c1=S`, the reporter increase was 2.11% (inactive).
